# Assay outcomes as filed in PubChem.
# The sample as a whole holds a higher share of hits than the screen did.
# Marburg entry inh – blocks Marburg virus binding to or entry into cells; Marburg virus pseudotyped entry inhibition, cell reporter; Potency, µM (top dose mostly 37.8 µM), inactives show at the top dose activity change, negative = inhibition, hits mostly inhibitors; actives 1.8% (n = 300,000); AID 540276; calls by dose curve; tested in HEK293 cells; further: potency means the concentration at half of the fitted maximal effect; on the % scale 0 is the no-effect control and ±100 the full control effect
# AMA1 RON2 block – disrupts binding of P. falciparum AMA1 to RON2. AlphaScreen AMA1-biotinylated RON2 peptide binding. Potency, µM (titrated, usually from 58.2 µM), inactives show top-dose activity change, negative = inhibition, actives largely listed as inhibitors. actives 0.2% (n = 360,000). AID 720542; active means well fitted inhibition curve with a large enough effect; inconclusive means small, poorly fitted or top-dose-only effect; inactive means no such curve, though single readings can be large or run the other way;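 further: potency means the concentration at half of the fitted maximal effect; 0% = vehicle wells and -100% = peptide control; nearly all actives have a fitted effect of over 45% in size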
#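 AMA1 (3D7) with his tag at 25 nM final met compounds first, then biotinylated RON2 peptide at 25 nM; detection used donor plus acceptor beads, 10 µg/mL apiece, read by AlphaScreen after 30 min at room temperature.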
# Lassa entry inh – blocks Lassa virus binding to or entry into cells | Lassa virus pseudotype entry inhibition, cell reporter | Potency, µM (highest dose often 37.9 µM), for the others: at the top dose activity change, negative = inhibition, usual class: inhibitors | actives 1.2% (n = 300,000); calls by dose curve; tested in HEK293 cells; further: potency means the concentration at half of the fitted maximal effect; on the % scale 0 is the no-effect control and ±100 the full control effect; nearly all actives have a fitted effect of over 50% in size
# CHX counter – counter-screen for Shiga toxin inhibitors: cycloheximide protein synthesis inhibition; cell reporter, cycloheximide protein synthesis inhibition counterscreen; max response, %; actives 12% (n = 300,000); AID 2314; in the data active means max response mostly above about 13%, no sharp cut-off; inactive means mostly below about 14%; further: read at 38.3 µM for the half of the compounds with a filed dose; 0% is about no effect
# Shiga inhibitor – Shiga toxin inhibition; actives 9.2% (n = 290,000); Vero cells, Shiga toxin protein synthesis inhibition reporter; inhibition, % at 38.7 µM; in the data active means inhibition mostly above about 28%, no sharp cut-off; inactive means mostly below about 43%; further: 0% is about no effect
# An asterisk follows results filed as active; ? = inconclusive; . = not tested or not shown; + = active, no number; ! = a repeat was not active; [ ] = remark or other dose.
SMILES,Marburg entry inh,AMA1 RON2 block,Lassa entry inh,CHX counter,Shiga inhibitor
COc1ccccc1OCc1ccc(C(=O)NN)cc1,?,63%,-5%,-2,-14
CCOc1ccccc1N1CCN(C(=O)c2ccccc2SCC(=O)N2CCCC2)CC1,-26%,-8%,-1%,15*,27*
Cc1cc(SCc2ccccc2C)nc(=O)[nH]1,.,6%,.,11,-4
CC(=O)c1cccc(NC(=S)NC(=O)c2ccc(C)cc2)c1,-18%[46.1 µM],14%,?,40*,88*
CC(=O)c1ccc2c(c1)N(C)c1ccccc1S2,?,236%,7%,15*,15*
C=CCC1(CC=C)CCCN1C(=O)c1cc(COc2ccc(C)nc2)on1,.,0%,.,21*,78*
NC(=O)C1CCN(C(=O)CCSc2ccccc2)CC1,26%[46.1 µM],-15%,22%,20*,44*
CC(=O)c1cccc(Nc2nc(-c3sc(N)nc3C)cs2)c1,11%,61%,?,20*,42
COc1ccc(NC(=O)CSc2nc(SC)ns2)cc1,?,7%,-4%[46.1 µM],19*,89*
CCCc1oc2ccc(NS(=O)(=O)c3ccc(OC)cc3)cc2c1C(=O)OCC,.,.,1µM*,.,.
COc1ccc(-c2cc(C(F)(F)F)n3nc(C(=O)N4CCCCC4)cc3n2)cc1,?,3%,-27%,-2,9
N/C(=N\OC(=O)c1ccc(Cl)cc1)c1nonc1N,-1%,-2%,20%,44*,78*
O=C(NCCNC(=O)c1cccnc1)c1cccnc1,.,-1%,.,.,.
COc1ccc(N=CC2=C(O)CC(C)(C)CC2=O)cc1,-15%[46.1 µM],1%,16%,36*,65*
COc1ccc(OC)c(C2=NO[C@@](CC(=O)O)(C(=O)Nc3ccc4c(c3)OCCO4)C2)c1,0%[46.1 µM],15%,16%[46.1 µM],65*,77*
Cc1cc(C)c2[nH]c(=O)c(C(c3nnnn3C3CCCC3)N3CCOCC3)cc2c1 (centres undefined),0%,.,.,-5,-15
O=C(O)c1ccccc1-c1ccccc1C(=O)Nc1ccc(OC(F)(F)F)cc1,.,17%,.,-1,-9
COc1ccc(CCN2CC(C(=O)OCC(=O)NC(C)c3cccc(Cl)c3)CC2=O)cc1OC (centres undefined),5%,-8%[11.6 µM],23%,.,.
CC(=O)Nc1ccc(S(=O)(=O)NCC2CCC(C(=O)N3CCCCCC3)CC2)cc1 (centres undefined),-3%,0%,3.5µM*,-2,-5
CS(=O)(=O)c1nc(-c2ccc(F)cc2)cc(C(F)(F)F)n1,?,18%,?,-5,24
Cc1cccc(N2CCN(S(=O)(=O)c3cn(C)c(C)n3)CC2)c1C,.,.,0%[46.1 µM],.,.
CCCC1=NN2C(=N)/C(=C\c3ccc(OCCOc4ccc(NC(C)=O)cc4)c(OC)c3)C(=O)N=C2S1,-11%,81%,?,3,-8
C=CCn1cccc(C(=O)Nc2ccc(N(C)C)cc2)c1=O,.,-6%,.,39*,90*
CCN(Cc1cc2cc(C)ccc2[nH]c1=O)C(=O)c1cccc([N+](=O)[O-])c1,.,13%,.,-2,7
Cc1ccccc1-c1nc(CN2CCC(C(=O)NC(C)C)CC2)c(C)o1,8%[46.1 µM],.,7%[46.1 µM],.,.
SMILES,Marburg entry inh,AMA1 RON2 block,Lassa entry inh,CHX counter,Shiga inhibitor
CC1=NN(c2ccccc2)C(=O)C1(C)[N+](=O)[O-] (centres undefined),-3%,-27%,3%,-4,1
CCN(C(=O)c1cn(CC)c(=O)c2cc(OC)c(OC)cc12)c1ccc(C)c(C)c1,-14%[46.1 µM],.,-18%[46.1 µM],.,.
CCOc1ccccc1-n1nnc(-c2nsc(NC(=O)c3ccc(C)cc3)n2)c1C,.,.,-24%[46.1 µM],.,.
COc1cccc2cc(CC(=O)c3ccc(C)c(C)c3)c(=O)oc12,.,-2%,.,11,-7
Cc1[nH]n(-c2ccccc2)c(=O)c1C(=O)c1ccc([N+](=O)[O-])cc1,?,-9%,10%,2,10
Cc1ccccc1OCCCn1c(CO)nc2ccccc21,2%,14%,-2%,18*,71*
Cc1ccc(NC(=O)c2ccc([N+](=O)[O-])cc2)cc1S(=O)(=O)N(C)C,19%[46.1 µM],6%,?,40*,68*
CCCn1cc(SCC(=O)NCC2CCCO2)c2ccccc21 (centres undefined),.,0%,.,25*,42*
C#CCSc1nnc(-c2ccccc2)c(=O)[nH]1,2%,3%,?,2,32
COc1ccc2sc(C)cc(=O)c2c1,.,-1%,.,.,.
CN(Cc1cnn(Cc2ccccc2)c1)C(=O)c1cccc(S(=O)(=O)N2CCOCC2)c1,.,17%,.,.,.
COc1ccc2sc3ccccc3c(=O)c2c1,-16%,66%,?,44*,81*
O=C(NCCc1ccccc1)c1cnc2ccccc2n1,.,-2%,.,32*,106*
Cc1cc(=O)[nH]c(N/N=C/c2cccc(Br)c2)n1,-5%[46.1 µM],36%,?,15*,.
COc1ccccc1N1CCN(C(=O)C(Sc2ccccc2)c2ccccc2)CC1 (centres undefined),6.3µM*,-6%,?,-1,-2
COc1cc(OC)cc(C(=O)Nc2ccc(S(=O)(=O)Nc3cnc4ccccc4n3)cc2)c1,-5%,-2%,-2%,.,.
CCC(=O)Nc1ccc(-c2ccc(N3CCN(C)CC3)nn2)cc1,.,0%,.,26*,35*
c1ccc(Cn2c(NCc3ccncc3)nc3ccccc32)cc1,-25%,10%,-25%,26*,52*
COc1cc(/C=C/c2nc(-c3ccccc3O)n[nH]2)cc(OC)c1OC,?,71%,?,19,4
Cc1nc(C)c(-c2ccc(SCc3cccc(F)c3)nn2)s1,.,-4%,.,21*,25
NC(=O)c1ccccc1NC(=O)Nc1cccc(Cl)c1,5%,13%,?,21*,45*
O=C(N/N=C/c1cccc(F)c1)c1cc(-c2ccco2)nc2ccccc12,?,11%,-2%,71*,86*
O=C(NCc1ccccc1)NC(=O)c1ccccc1F,.,0%,.,28*,33*
COCCNC(=O)c1c(NC(=O)Cc2coc3cc(C)ccc23)sc2c1CCCC2,3%[46.1 µM],.,-9%[46.1 µM],.,.
Cc1ccc(OCC(=O)Nc2ccc3nc(SCC(=O)N4CCOCC4)sc3c2)cc1C,-21%[46.1 µM],.,6%[46.1 µM],.,.
SMILES,Marburg entry inh,AMA1 RON2 block,Lassa entry inh,CHX counter,Shiga inhibitor
Cc1ccc(NC(=O)C(NS(=O)(=O)c2ccc3c(c2)CCC(=O)N3)c2ccccc2)cc1C (centres undefined),-2%[46.1 µM],.,-14%[46.1 µM],.,.
Cc1ccccc1/C=C\c1nc2ccccc2c(=O)[nH]1,?,-2%,?,46*,89*
NC(=Nc1c([N+](=O)[O-])cnc2ccccc12)N1CCOCC1,.,3%,.,.,.
O=C1[C@@H]2[C@@H]3C[C@@H]([C@H]4ON=C(c5ccc(OCc6ccccc6)cc5)[C@@H]34)[C@@H]2C(=O)N1c1ccc2c(c1)OCO2,4.5µM*,7%,-15%,8,2
CC(CCN1CCCCc2nc(C)c(C)cc21)=NO[C@@H](C)c1cn([C@H](CO)Cc2ccccc2)nn1,-12%[14.2 µM],.,.,.,.
CN(C)/C=C/C(=O)c1cccc([N+](=O)[O-])c1,?,1%,11%,10,-4
COc1ccc(NC(=O)c2cccc(OS(=O)(=O)N(C)C)c2)cc1,?,-21%,?,44*,105*
C=C(C)CSc1nncn1/N=C/c1ccc(OC)cc1,?,9%,?,55*,141*
CCc1ccc(OC(=O)c2cncc(Br)c2)cc1,?,46%,?,18*,22
CCc1ccccc1NC(=O)c1cccc(NC(=O)/C=C/c2ccco2)c1,-24%,-4%,-7%,69*,105*
